Records with an inconclusive call do not appear. Unmarked numbers belong to inactive results. Active and inactive are the calls of the source. Calls come from the whole dose curve; as a rule, active = well fitted curve in the direction sought with a large enough effect; inconclusive = small, poorly fitted or top-dose-only effect, or another doubt; inactive = no such curve, though single readings can be large; an effect the other way counts as inactive or inconclusive.

Data on 26 compounds can be found in PubChem BioAssay (NCATS).

Assay [1] addresses Cellular tumor antigen p53 (Homo sapiens) (UniProt P04637). As to the kind of experiment: Primary qHTS for small molecule compounds that upregulate eGFP-tagged delta133p53alpha (in N-terminal) cells. (AID 2060322).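 For activation: series mostly up to about 56 µM; 0% = DMSO vehicle and 100% = reference activator.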 Note: nearly all actives have a fitted effect of over 75% in size. Note: potency is the fitted concentration of half-maximal effect. The conditions noted are these: NCI-H358 eGFP-delta133p53alpha fluorescence, 24 h; activation: active compounds read high. An outline of the steps:
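NCI-H358 cells pre-induced 24 h with 10 ng/ml doxycycline to express N-terminal eGFP-delta133p53alpha, then dosed 24 h at 37C without doxycycline; fixed, Hoechst-stained, GFP intensity by laser scanning cytometry, normalized to DMSO (0%) and 57.5 uM 5-azacytidine (100%).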

Assay [2] deals with Aldehyde dehydrogenase, mitochondrial (Homo sapiens) (UniProt P05091). The assay can be described thus: qHTS for Inhibitors of the Aldehyde Dehydrogenase Family (ALDH2) Primary screen (AID 2061308).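 Note: plate controls were vehicle for no effect and reference inhibitor for full effect; nearly all actives have a fitted effect of over 55% in size.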
Assay [3] has as its target Retinaldehyde dehydrogenase 3 (Homo sapiens) (UniProt P47895). The assay can be described thus: qHTS for Inhibitors of the Aldehyde Dehydrogenase Family (ALDH1A3) Primary screen (AID 2061315).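 Note: plate controls were DMSO vehicle for no effect and reference inhibitor for full effect.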 Background: In qHTS, concentration-response curves come from the screen itself.

Sequence of Cellular tumor antigen p53 (Homo sapiens) (P04637 whole entry, looked up): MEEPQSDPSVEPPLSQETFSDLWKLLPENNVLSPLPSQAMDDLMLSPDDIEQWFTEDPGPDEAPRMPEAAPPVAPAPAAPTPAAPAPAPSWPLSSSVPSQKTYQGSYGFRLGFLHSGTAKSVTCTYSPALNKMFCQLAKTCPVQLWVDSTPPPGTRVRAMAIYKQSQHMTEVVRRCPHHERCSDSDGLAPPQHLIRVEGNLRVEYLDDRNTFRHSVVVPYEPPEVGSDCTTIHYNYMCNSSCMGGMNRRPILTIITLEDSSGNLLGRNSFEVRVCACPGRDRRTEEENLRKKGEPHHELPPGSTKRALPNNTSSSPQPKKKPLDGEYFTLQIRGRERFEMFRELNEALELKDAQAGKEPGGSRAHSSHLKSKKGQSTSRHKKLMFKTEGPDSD

Consider `C[C@H](NC(=O)CCc1nc2ccccc2c(=O)[nH]1)c1ccccc1`, for which the activation in assay [1] was 1%. Further, the Potency result in assay [2] and in assay [3] was “inactive” in each case.
On to `CC1CC2OC3(OC2C(C)(C)O)C1C1(C)CCC24CC25CCC(O[C@@H]2OC[C@@H](O)[C@H](O)[C@H]2O)C(C)(C)C5CC=C4C1(C)C3O` (stereo partly drawn), for which, in assay [1], the activation is -18.8%. For the same compound, the Potency result in assay [2] and in assay [3] was “inactive” each time.
Take `CO[C@H]1/C=C/C=C/C=C/C[C@H](OC(=O)[C@@H](C)NC(=O)C2CCCCC2)[C@H](C)[C@@H](O)/C(C)=C/CCc2cc(O)cc(c2)NC(=O)C1`: in assay [1], the Potency was 2.81 µM (active). Further, the Potency result in assay [2] and in assay [3] was “inactive” in each case.
Regarding `CC(=O)OC1CC2(C)C(CCC(C)C23Cc2c(O)cc4c(c2O3)CNC4=O)C(C)(C)C1O` (stereo not drawn), in assay [1], the activation is 9.92%. Besides, the Potency result in assay [2] and in assay [3] was “inactive” in each case.
For the compound `CC1(CO)CC[C@]2(C(=O)O[C@@H]3O[C@H](CO)[C@@H](O)[C@H](O)[C@H]3O)CC[C@]3(C)C(=CCC4[C@@]5(C)C[C@H](O)[C@H](O[C@@H]6OC[C@@H](O)[C@H](O)[C@H]6O)[C@@](C)(CO)C5CC[C@]43C)C2C1` (stereo partly drawn), the activation in assay [1] was -16%. Further, the Potency entry in assay [2] and in assay [3] was “inactive” in each case.
`C[C@H]1[C@H](C)CC[C@]2(C(=O)O)CC[C@]3(C(=O)O)C(=CCC4[C@@]5(C)CC[C@H](O[C@@H]6O[C@H](C)[C@@H](O)[C@H](O)[C@H]6O)C(C)(C)C5CC[C@]43C)[C@H]12` (stereo partly drawn): the activation in assay [1] is -5.36%. Moreover, the Potency result in assay [2] and in assay [3] was “inactive” in each case.
Take `CCC(C)/C=C(C)/C=C/C1=CC2=CC(=O)C3(C)OC(C)(O)C(C(=O)OC)C3C2=CO1` (stereo not drawn): in assay [1], the Potency is 13.1 µM (active). The Potency result in assay [2] and in assay [3] was “inactive” throughout.
For the compound `COc1cc2oc(-c3ccc(O)cc3O)cc2c(OC)c1CC=C(C)C`, in assay [1], the activation is 9.82%. In addition, the Potency result in assay [2] and in assay [3] was “inactive” in each case.
Turning to `COC(=O)C1=CO[C@@H](O[C@@H]2O[C@H](CO)[C@@H](O)[C@H](O)[C@H]2O)[C@@H]2[C@@H](C(=O)OC)[C@@H](O)C(O)[C@H]12` (stereo partly drawn), the activation in assay [1] is -19.8%. Further, the Potency entry in assay [2] and in assay [3] was “inactive” each time.
For `CC(=O)OC1CC(O)(C(C)C)C2C(OC(=O)c3ccc(O)cc3)C=C(C)C(=O)CC12C` (stereo not drawn), the activation in assay [1] was 29.8%. Besides, the Potency result in assay [2] and in assay [3] was “inactive” in each case.
With `CCOC(=O)C(CCc1ccccc1)NC(C)C(=O)N1Cc2ccccc2CC1C(=O)O` (stereo not drawn), the activation in assay [1] is -13.4%. For the same compound, the Potency entry in assay [2] and in assay [3] was “inactive” in each case.
Take `C/C=C/C=C/C(=O)N1CC[C@]23c4ccccc4N[C@H]4N(C)c5cccc6c5[C@@]42CCN([C@H]6C2OC2(C)C)[C@H]13` (stereo partly drawn): the activation in assay [1] was 15.3%. Moreover, the Potency entry in assay [2] and in assay [3] was “inactive” in each case.
For the compound `COC(=O)C12CCC(C)C(C)C1C1=CCC3C4(C)CCC(OC(C)=O)C(C)(C)C4CCC3(C)C1(C)CC2` (stereo not drawn), the activation in assay [1] was -12.2%. The Potency result in assay [2] and in assay [3] was “inactive” throughout.
Turning to `OC[C@H]1O[C@@H](OCCc2ccc(O)cc2)[C@H](O[C@@H]2OC[C@](O)(CO)[C@H]2O)[C@@H](O)[C@@H]1O`, in assay [1], the activation is 1.79%. Besides, the Potency entry in assay [2] and in assay [3] was “inactive” each time.
For the compound `COC(=O)c1[nH]c(=O)c2ccccc2c1-c1ccc[nH]1`, the activation in assay [1] is -11.6%. In addition, the Potency result in assay [2] and in assay [3] was “inactive” throughout.
As for `COC(=O)C1=C[C@@H](O)[C@@H](O)[C@H](O[C@@H]2O[C@H](COC(=O)/C=C/c3ccccc3)[C@@H](O)[C@H](O)[C@H]2O)C1`, in assay [1], the activation was -3.05%. Further, the Potency entry in assay [2] and in assay [3] was “inactive” in each case.
As to `C[C@@H]1O[C@@H](O[C@H]2[C@H](O[C@H]3CC[C@@]4(C)C(CC[C@]5(C)C4CC=C4C6CC(C)(C)CC[C@]6(C(=O)O[C@@H]6O[C@H](CO[C@@H]7O[C@H](CO)[C@@H](O[C@@H]8O[C@@H](C)[C@H](O)[C@@H](O)[C@H]8O)[C@H](O)[C@H]7O)[C@@H](O)[C@H](O)[C@H]6O)CC[C@]45C)[C@]3(C)CO)OC[C@H](O)[C@@H]2O)[C@H](O)[C@H](O)[C@H]1O` (stereo partly drawn), in assay [1], the activation was 3.82%. Besides, the activity change, negative = inhibition is 15.8% [at 11.2 µM] in assay [2] and 17.4% [at 11.2 µM] in assay [3].
Regarding `C[C@@H]1O[C@@H](O[C@H]2[C@H](O)[C@@H](O[C@@H]3O[C@H](CO)[C@@H](O)[C@H](O[C@@H]4O[C@H](CO)[C@@H](O)[C@H](O)[C@H]4O)[C@H]3O)[C@H](O[C@H]3CC[C@@]4(C)C(=CC[C@@H]5C4CC[C@@]4(C)C5C[C@@H]5OC6(CC[C@@](C)(CO[C@@H]7O[C@H](CO)[C@@H](O)[C@H](O)[C@H]7O)O6)[C@@H](C)[C@@H]54)C3)O[C@@H]2CO)[C@H](O)[C@H](O)[C@H]1O` (stereo partly drawn), the activation in assay [1] is -25.2%. Further, the activity change, negative = inhibition in assay [2] is 9.58% [at 11.2 µM]; in assay [3], 9.26% [at 11.2 µM].
As to `CC1OC(OC2C(CO)OC(OCC3OC(OC(=O)C45CCC(C)(C)CC4C4=CCC6C7(C)CCC(OC8OC(C(=O)O)C(O)C(OC9OC(CO)C(O)C(O)C9O)C8O)C(C)(C)C7CCC6(C)C4(C)CC5)C(O)C(O)C3O)C(O)C2O)C(O)C(O)C1O` (stereo not drawn), the activation in assay [1] is 18.3%. Moreover, the activity change, negative = inhibition is -0.0745% [at 11.2 µM] in assay [2] and -5.8% [at 11.2 µM] in assay [3].
Regarding `CC(=O)OC1CCC2(C)C(CCC3(C)C2CC=C2C4C(C)C(C)CCC4(C)CCC23C)C1(C)C(=O)O` (stereo not drawn), the activation in assay [1] is -6.11%. The Potency entry in assay [2] and in assay [3] was “inactive” throughout.
Regarding `COC(=O)CC[C@@H](C)[C@H]1CC[C@H]2[C@@H]3CC(=O)[C@H]4C[C@H](OC(C)=O)CC[C@]4(C)[C@H]3CC[C@]12C`, the activation in assay [1] is -4.33%. The Potency entry in assay [2] and in assay [3] was “inactive” in each case.
Regarding `C=C1C(=O)O[C@@H]2[C@H]1CC[C@H](C)C(CCC(=O)O)C2(C)O` (stereo partly drawn), the Potency in assay [1] is 23.9 µM (active). Moreover, the Potency entry in assay [2] and in assay [3] was “inactive” each time.
Regarding `CC1(C)CC[C@]2(C(=O)O[C@@H]3O[C@H](CO)[C@@H](O)[C@H](O)[C@H]3O)[C@H](O)C[C@]3(C)C(=CCC4[C@@]5(C)CC[C@H](O[C@@H]6OC[C@@H](O)[C@H](O)[C@H]6O)[C@@](C)(C(=O)O)C5CC[C@]43C)[C@@H]2C1` (stereo partly drawn), the activation in assay [1] is -16.8%. The Potency entry in assay [2] and in assay [3] was “inactive” in each case.
As to `COc1ccccc1[C@@H]1C2=C(CC(C)(C)CC2=O)Nc2n[nH]c(C(F)(F)F)c21`, the activation in assay [1] was 9.67%. For the same compound, the Potency entry in assay [2] and in assay [3] was “inactive” each time.
As to `COc1cc2c(cc1OC)CC(=O)N(CCCNC[C@H]1Cc3cc(OC)c(OC)cc31)CC2`, the activation in assay [1] was -11.7%. Also, the Potency result in assay [2] and in assay [3] was “inactive” each time.
For the compound `CO[C@H]1C[C@@H]2CC[C@@H](C)[C@@](O)(O2)C(=O)C(=O)N2CCCC[C@H]2C(=O)O[C@H]([C@H](C)C[C@@H]2CC[C@H](n3cnnn3)[C@H](OC)C2)CC(=O)[C@H](C)/C=C(\C)[C@@H](O)[C@@H](OC)C(=O)[C@H](C)C[C@H](C)/C=C/C=C/C=C/1C`, the activation in assay [1] was 1%. Also, the Potency result in assay [2] and in assay [3] was “inactive” each time.
